ALDH1A1 inh – ALDH1A1 (human) enzyme inhibition; P00352; Purified ALDH1A1, NADH fluorescence, propionaldehyde substrate; Potency, µM (top dose mostly 75.3 µM), without a hit: at the highest dose activity, negative = inhibition, hits mostly inhibitors; hit rate 7.3% among 220,000;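 note: potency is the fitted concentration of half-maximal effect; plate controls were no enzyme wells and a reference inhibitor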
HTT cytoprotect – protects HTT-Q103 PC12 cells, measured by ATP; hit rate 0.14% among 230,000; PC12 HTT-Q103 induced, cytoprotection, ATP luminescence, 40 h; Potency, µM (series often up to 56.4 µM), for inactives: cytoprotection (ATP increase), most hits filed as activators; AID 1471; active = well fitted curve in the direction sought with a large enough effect; inconclusive = small, poorly fitted or top-dose-only effect, or another doubt; inactive = no such curve, though single readings can be large; an effect the other way counts as inactive or inconclusive; note: potency is the fitted concentration of half-maximal effect; % of control where 0% means no effect; nearly all actives have a fitted effect of over 45% in size
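PC12 cells stably carrying ecdysone-inducible Htt exon 1 (Q103)–GFP were induced with 100 nM tebufenozide (final) alongside library compounds in a dose series. Cytoprotection was scored as retained ATP by ATPlite luminescence.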
HPGD inh – inhibitors of human 15-hydroxyprostaglandin dehydrogenase (HPGD) | P15428 | purified HPGD, NADH fluorescence kinetic, PGE2 substrate | Potency, µM, for the others: at the top dose activity change, negative = inhibition, actives largely listed as inhibitors | hit rate 4.3% among 150,000 | AID 894; note: potency is the fitted concentration of half-maximal effect; % is set by controls: 0 for no effect and ±100 for the full control effect
Target sequence (P15428 whole entry, looked up): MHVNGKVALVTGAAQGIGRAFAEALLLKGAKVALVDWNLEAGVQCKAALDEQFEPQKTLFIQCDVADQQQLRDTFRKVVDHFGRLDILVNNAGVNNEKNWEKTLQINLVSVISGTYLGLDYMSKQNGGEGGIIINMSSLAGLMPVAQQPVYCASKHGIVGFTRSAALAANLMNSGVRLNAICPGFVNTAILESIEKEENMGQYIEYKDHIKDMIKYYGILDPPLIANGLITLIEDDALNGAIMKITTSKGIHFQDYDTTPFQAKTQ
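20 nM HPGD preincubated 15 min at room temperature with compound in 50 mM Tris-HCl pH 8, 0.01% Tween 20. Started with 1 mM NAD+ and 30 uM prostaglandin E2; NADH fluorescence (360/450 nm) read 5 times over 30-s intervals, last minus first.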
PNC assembly inh – perinucleolar compartment assembly inhibition. PC3M PTB-GFP, PNC prevalence imaging, 16 h; hits give low values. AID 2417. hit rate 3.1% among 140,000. activity change (PNC), negative = inhibition, % at 10 µM;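 active = readout at or below -70, meaning at least 70% loss of cells showing the perinucleolar compartment, a nuclear body marking cancer cells; inconclusive = readout between -30 and a set limit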;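 note: plate controls were DMSO wells for no effect and camptothecin positive control wells for full effect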
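Compounds are pinned in duplicate onto adhered PC3M cells stably expressing GFP-tagged PTB and incubated 16 h at 37 C. Cells are then fixed, nuclei stained with Hoechst, and PNC-positive cells counted.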
GoLoco inh red – blocks human Gai1 binding to RGS12 GoLoco peptide, red readout | P63096 | Gai1:RGS12 GoLoco peptide FP, rhodamine, 10 min | Potency, µM (top dose mostly 61.6 µM), inactives show at the top dose activity, negative = inhibition, most hits filed as inhibitors | hit rate 0.44% among 230,000 | AID 880; active = well fitted inhibition curve with a large enough effect, not every such curve was filed as active; inactive = no such curve, though single readings can be large or run the other way; note: potency is the fitted concentration of half-maximal effect; % is set by controls: 0 for no effect and ±100 for the full control effect; nearly all actives have a fitted effect of over 30% in size
Target sequence (P63096 whole entry, looked up): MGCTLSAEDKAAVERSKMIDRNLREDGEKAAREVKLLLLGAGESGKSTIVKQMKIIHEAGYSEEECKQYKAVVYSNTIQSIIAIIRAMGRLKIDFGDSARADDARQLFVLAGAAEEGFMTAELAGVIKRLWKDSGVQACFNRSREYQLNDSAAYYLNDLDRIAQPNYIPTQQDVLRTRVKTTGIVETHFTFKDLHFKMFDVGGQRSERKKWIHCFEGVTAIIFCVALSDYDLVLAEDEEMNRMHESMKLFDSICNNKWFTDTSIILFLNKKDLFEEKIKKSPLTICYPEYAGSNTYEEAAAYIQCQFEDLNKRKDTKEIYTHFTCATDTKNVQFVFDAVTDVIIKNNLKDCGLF
HTT aggregate – mutant huntingtin aggregation inhibition; PC12 HttQ103-GFP aggregates, Acumen cytometry, 40 h; Potency, µM (doses to about 46.1 µM), for inactives: top-dose activity change, negative = inhibition, most hits filed as inhibitors; hit rate 1.1% among 220,000; active = well fitted curve in the direction sought with a large enough effect; inconclusive = small, poorly fitted or top-dose-only effect, or another doubt; inactive = no such curve, though single readings can be large; an effect the other way counts as inactive or inconclusive; note: potency is the fitted concentration of half-maximal effect; % is set by controls: 0 for no effect and ±100 for the full control effect; nearly all actives have a fitted effect of over 60% in size
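Quantitative HTS on tebufenozide-induced (100 nM) PC12 cells stably expressing polyQ103 Huntingtin exon 1–GFP. Reduction of bright GFP aggregates, detected by laser scanning cytometry after lysis, identified actives across the titration.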
* = called active by the depositor; [ ] = another dose, or the depositor's remark. Most compounds without a hit are left out; they make up all but 11% or so of the library. Unless noted, calls come from the whole dose curve; as a rule, active = well fitted inhibition curve with a large enough effect (not every such curve was filed as active); inconclusive = small, poorly fitted or top-dose-only effect, or another doubt; inactive = no such curve, though single readings can be large or run the other way.

What do the screens show for `O=C(c1ccccc1)c1coc2ccc(O)c(Cl)c12`?
ALDH1A1 inh: inconclusive; HTT cytoprotect: -29.3%[0.074 µM]; HPGD inh: 14.1µM*; PNC assembly inh: 54.2; GoLoco inh red: -16.4%; HTT aggregate: -28.3%

What do the screens show for `CC(C)NC(=O)N1CC2(CCN(S(=O)(=O)c3ccccc3)CC2)C1`?
ALDH1A1 inh: 1.8%; HTT cytoprotect: inconclusive; HPGD inh: -4.6%; GoLoco inh red: -5.2%

How did CC1CN(C(=S)SCCN2Cc3ccccc3C2=O)CC(C)O1 (configuration not stated) do in these assays?
ALDH1A1 inh: -2.5%; HTT cytoprotect: -8.4%[1.9 µM]; HPGD inh: -17.2%; PNC assembly inh: 45.9; GoLoco inh red: -18.6%; HTT aggregate: inconclusive

How did CN(Cc1ccco1)c1nc(-c2cccc(C#N)c2)nc2ccccc12 do in these assays?
ALDH1A1 inh: inconclusive; HTT cytoprotect: 4.5%; HPGD inh: inconclusive; GoLoco inh red: 3.2%

How did CCCS(=O)(=O)c1c(S(=O)(=O)CCC)c2c3ccccc3ccn2c1C(=O)OC do in these assays?
ALDH1A1 inh: inconclusive; HTT cytoprotect: 12.7%[1.9 µM]; HPGD inh: inconclusive; PNC assembly inh: -105.2*; GoLoco inh red: 7.0%; HTT aggregate: -17.3%

Results for CC(C)CCNC(=O)c1ccc(C2SCC(=O)N2Cc2ccco2)cc1 (configuration not stated) ?
ALDH1A1 inh: inconclusive; HTT cytoprotect: 19.1%[1.9 µM]; HPGD inh: inconclusive; PNC assembly inh: -110.0*; GoLoco inh red: 1.4%; HTT aggregate: -5.3%

How did O=C(Oc1ccccc1C(=O)N1CCOCC1)c1ccccc1 do in these assays?
ALDH1A1 inh: 4.6%; HTT cytoprotect: 13.5%[10 µM]; HPGD inh: -11.7%; PNC assembly inh: 23.0; GoLoco inh red: 10.3%; HTT aggregate: 5.8%

Results for COc1ccc2c(Cl)c(C(=O)NN)sc2c1 ?
ALDH1A1 inh: 1.12µM*; HTT cytoprotect: -72.6%; HPGD inh: -29.1%; PNC assembly inh: -5.9; GoLoco inh red: 0.6%; HTT aggregate: -30.5%

How did O=C(Nc1ccc(N2CCOCC2)cc1)c1cccnc1 do in these assays?
ALDH1A1 inh: 1.5%; HTT cytoprotect: 12.7%[10 µM]; HPGD inh: -15.8%; PNC assembly inh: 17.1; GoLoco inh red: -3.3%; HTT aggregate: -16.9%

Results for CCCCN(CC)CCNC(=O)c1cc2c(C)nc3ccccc3c2o1 ?
ALDH1A1 inh: 0.0%; HTT cytoprotect: -5.8%; HPGD inh: -8.8%; PNC assembly inh: inconclusive; GoLoco inh red: -6.1%; HTT aggregate: 8.9%

Results for Cc1cc(C(=O)c2ccc(C(C)(C)C)cc2)c(NC(=O)CCl)s1 ?
ALDH1A1 inh: 11.2µM*; HTT cytoprotect: 1.0%[10 µM]; HPGD inh: 3.6%; PNC assembly inh: -2.4; GoLoco inh red: 1.6%; HTT aggregate: 24.1%

How did CC(=O)NCCC(=O)Nc1sc2c(c1-c1nc3ccccc3[nH]1)CCCC2 do in these assays?
ALDH1A1 inh: inconclusive; HTT cytoprotect: -24.6%; HPGD inh: inconclusive; PNC assembly inh: -80.5*; GoLoco inh red: 26.3%; HTT aggregate: 10.7%

Results for COc1cc(/C=N/Nc2snc(SC)c2C#N)cc(OC)c1OC ?
ALDH1A1 inh: inconclusive; HTT cytoprotect: -57.7%; HPGD inh: inconclusive; PNC assembly inh: -105.3*; GoLoco inh red: 33.3%; HTT aggregate: -12.0%

What do the screens show for `CCN(Cc1ccccc1)c1ccc(/C=N/N2CCOCC2)cc1`?
ALDH1A1 inh: 2.24µM*; HTT cytoprotect: -7.3%[10 µM]; HPGD inh: -15.9%; PNC assembly inh: 83.7; GoLoco inh red: -10.2%; HTT aggregate: -7.7%

How did COc1ccc(C2C(C(=O)N3CCCCC3)CC(=O)N2c2ccc(OC)cc2)cc1 (configuration not stated) do in these assays?
ALDH1A1 inh: 14.1µM*; HTT cytoprotect: -4.8%; HPGD inh: -8.9%; PNC assembly inh: -13.0; GoLoco inh red: -0.8%; HTT aggregate: 20.9%

How did O=C(COC(=O)/C=C/c1ccco1)Nc1cccc([N+](=O)[O-])c1 do in these assays?
ALDH1A1 inh: 25.1µM*; HTT cytoprotect: 23.8%[10 µM]; HPGD inh: -14.0%; PNC assembly inh: -27.8; GoLoco inh red: 6.5%; HTT aggregate: inconclusive

What do the screens show for `CN1C(=O)C(O)(CC(=O)c2ccccc2O)c2cc(Br)ccc21` (configuration not stated)?
ALDH1A1 inh: -3.9%; HTT cytoprotect: -12.8%[10 µM]; HPGD inh: -6.8%; PNC assembly inh: -13.2; GoLoco inh red: 8.8%; HTT aggregate: 18.4%

How did Cc1ccc(C(=O)C(NC(=O)c2ccco2)N2CCOCC2)cc1 (configuration not stated) do in these assays?
ALDH1A1 inh: 28.2µM*; HTT cytoprotect: -30.3%; HPGD inh: -16.6%; PNC assembly inh: inconclusive; GoLoco inh red: -6.3%; HTT aggregate: 2.5%

Results for COCCn1nnnc1C(c1cccs1)N1CCCC(C)C1 (configuration not stated) ?
ALDH1A1 inh: 11.2µM*; GoLoco inh red: 15.2%

Results for CCCCNC(=S)N1CCN(C(c2ccccc2)c2ccccc2)CC1 ?
ALDH1A1 inh: 28.2µM*; HTT cytoprotect: -23.3%[10 µM]; GoLoco inh red: -3.9%; HTT aggregate: inconclusive

How did COc1cc(CCCN2C(N)=NC[C@H]2Cc2ccc(O)cc2)cc(OC)c1OC do in these assays?
HTT cytoprotect: -7.5%[10 µM]; GoLoco inh red: 2.8%; HTT aggregate: -10.8%[9.22 µM]

How did CS(=O)(=O)Oc1ccc2c(c1)O/C(=C\c1cccnc1)C2=O do in these assays?
ALDH1A1 inh: 11.2µM*; HTT cytoprotect: 32.3%[10 µM]; GoLoco inh red: 4.7%; HTT aggregate: -4.1%[9.22 µM]

How did CCCCc1cc2c(cn1)=C(OC(=O)c1cnc3ccccc3n1)C(C)(OC(=O)CC)C(=O)C=2 (configuration not stated) do in these assays?
ALDH1A1 inh: 3.16µM*; HTT cytoprotect: -5.0%[10 µM]; HPGD inh: -7.9%; GoLoco inh red: 3.2%[14.2 µM]; HTT aggregate: 3.6%[9.22 µM]

Results for COc1ccc(CN(CC2CCC(C(=O)O)CC2)C(=S)Nc2ccccc2C)cc1 (configuration not stated) ?
ALDH1A1 inh: inconclusive; HTT cytoprotect: -35.0%; GoLoco inh red: -3.8%; HTT aggregate: 8.6%

What do the screens show for `Nc1ncnc2nc(N3CCN(CCO)CC3)[nH]c12`?
ALDH1A1 inh: 2.4%[13.5 µM]; HTT cytoprotect: -6.2%[10 µM]; HPGD inh: -2.7%; GoLoco inh red: 8.2%[14.2 µM]

How did COc1ccccc1CNC(=O)C(=O)NCC1OCCN1S(=O)(=O)c1cccs1 (configuration not stated) do in these assays?
HTT cytoprotect: 4.2%[10 µM]; GoLoco inh red: 6.1%; HTT aggregate: 3.5%[9.22 µM]

How did CS(=O)(=O)CCC(C(=O)OCc1ccc(Br)cc1)N1C(=O)c2ccccc2C1=O (configuration not stated) do in these assays?
ALDH1A1 inh: -13.8%; HTT cytoprotect: 25.6%[10 µM]; HPGD inh: -6.4%; PNC assembly inh: 8.6; GoLoco inh red: 1.4%; HTT aggregate: -14.1%

Results for CC(C)C(NC(=O)C12CC3CC(CC(C3)C1)C2)C(=O)O (configuration not stated) ?
ALDH1A1 inh: 4.8%; HTT cytoprotect: -9.6%[10 µM]; HPGD inh: -3.9%; PNC assembly inh: 61.3; GoLoco inh red: 7.0%; HTT aggregate: -0.3%

From PubChem
